# hNpr1 antagonist: human Npr1 receptor antagonism. P16066. HEK293 hNpr1 GloSensor cGMP, ANP-stimulated luminescence. Potency, µM (top dose mostly 46.3 µM), most hits filed as inhibitors. 1.6% of 76,000 active. AID 1347048; calls by dose curve; note: nearly all actives have a fitted effect of over 60% in size
#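 HEK293 cells stably expressing human Npr1 and cGMP GloSensor pGS-40F, loaded 2 h with 2% GloSensor reagent, given compound 30 min at room temperature. Luminescence read before and 20 min after 0.1 nM hNppA.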
# NIH3T3 tox: NIH 3T3 cell cytotoxicity; NIH 3T3 viability, CellTiter-Glo ATP luminescence, 48-72 h; Potency, µM (titrated, usually from 96.7 µM), hits mostly inhibitors; 4.3% of 94,000 active; AID 1345082; note: nearly all actives have a fitted effect of over 55% in size
#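 First NIH 3T3 cells are plated at 400 cells/well; next compound is pinned in; then plates incubate 48 or 72 hr at 37 °C; finally CellTiter-Glo is added and luminescence read after 10 min.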
# Luciferase inh: blocks purified firefly luciferase enzyme activity | P08659 | purified P. pyralis luciferase, luminescence, biochemical | Potency, µM (titrated, usually from 115 µM), actives largely listed as inhibitors | 2.5% of 76,000 active | AID 1347043; note: nearly all actives have a fitted effect of over 65% in size
#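 Biochemical qHTS: compound (6-point titration) added to 10uM D-luciferin plus 10uM ATP in Tris acetate pH 7.5 buffer with Mg, Tween-20 and BSA, then purified enzyme at 10nM; light output imaged.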
# HEK cytotox: kills HEK 293 cells; HEK 293 viability, ATP luminescence (CellTiter-Glo), 48-72 h; AID 1345083; Potency, µM (top dose mostly 115 µM), actives largely listed as inhibitors; 6.6% of 94,000 active; note: nearly all actives have a fitted effect of over 60% in size
#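 Read-out: CellTiter-Glo ATP luminescence. Cells: HEK 293, 250 cells/well. Exposure: 48 or 72 hr, 37 degree Celsius.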
# Numbers stand for hits; - = inactive; ? = inconclusive; . = no result shown. Compounds with a hit are over-represented: about 11% of the library has one in this group of screens. Unless noted, calls come from the whole dose curve; as a rule, active = well fitted curve in the direction sought with a large enough effect; inconclusive = small, poorly fitted or top-dose-only effect, or another doubt; inactive = no such curve, though single readings can be large; an effect the other way counts as inactive or inconclusive.
SMILES,hNpr1 antagonist,NIH3T3 tox,Luciferase inh,HEK cytotox
CC1=C[C@@H](CNS(=O)(=O)c2ccccc2)[C@H](C(C)C)C[C@H]1CC(=O)NCc1ccc(C#N)cc1,-,?,-,?
Cc1ccc(OCCC2CCN(C(=O)CCn3nc(C)cc3C)C2)cc1 (stereo not drawn),?,?,-,50.1µM
COc1ccccc1C(=O)NCc1c[nH]c2ncccc12,-,-,-,-
O=C(C1CCCCC1)N1CCC2(CC1)CC(N(Cc1ccc(F)cc1)C1CC1)CCO2 (stereo not drawn),-,?,-,45µM
CSc1ccc(-c2cccc(C(=O)NCC(=O)NCc3ccc(F)cc3)c2)cc1,.,?,.,16µM
Cc1ccc(CN2CCc3nc(N4CCN(C)CC4)[nH]c(=O)c3CC2)c(C)c1,-,-,-,-
OC[C@@H]1CNC[C@H]1C1CCN(Cc2ccc(Br)s2)CC1,-,?,-,?
COC(=O)c1ccc2c(c1)nc1n2[C@@H](CNCc2cccnc2)COC1,-,-,-,-
O=C(NCc1ccc(F)cc1)c1nc(-c2ccsc2)c2ccccn12,-,?,-,?
O=C(NC1CCCC1)C1CCCN(c2nccc(Nc3ccccc3F)n2)C1 (stereo not drawn),.,39.8µM,.,?
CCCC1=Nc2cc(C(=O)NCCCN3CCCCC3CC)ccc2Sc2ccc(C)cc21 (stereo not drawn),-,7.08µM,-,?
CN(C)c1ccc(NC(=O)CCn2ccn3nc4c(c3c2=O)CCCC4)cc1,-,-,39.8µM,?
COc1ccc(C(=O)N2CCO[C@@H](COc3ccccn3)[C@@H]2c2ccccc2)cn1,.,-,.,-
COC(=O)c1cccc(NC(=O)c2ccc3c(c2)N(C)C2CCCCCN2C3=O)c1 (stereo not drawn),?,44.7µM,?,?
Cc1ccc(-c2nc(C(=O)NCc3ccc4c(c3)OCO4)no2)cc1,-,?,?,-
Cc1noc([C@@H]2CN(S(=O)(=O)c3ccc(C#N)cc3)C[C@H]2C(N)=O)n1,-,-,-,-
COCCN1CC(CO)C2(CCN(Cc3sccc3C)CC2)C1 (stereo not drawn),-,-,-,?
Cc1ccc(NC(=O)c2cc(-c3ccc[nH]3)n[nH]2)cc1,-,-,3.98µM,-
CCNc1ncc(C(=O)N(CCc2ccccc2)Cc2ccco2)cn1,-,-,-,?
Cc1cc(=O)n(CC(=O)Nc2ccc(Br)cc2F)c(N2CCC(C)CC2)n1,-,15.8µM,-,?
CCc1nc2c(NC(=O)Nc3cccc(C(=O)OC)c3)cccn2n1,-,?,?,?
O=C(N[C@H]1CCN2C(=O)c3cc(-c4cccc(C(F)(F)F)c4)ccc3NC(=O)[C@H]12)c1cnccn1,-,79µM,-,45µM
COc1cccc(-c2c(C(=O)NCc3cccnc3)nc3sccn23)c1,.,-,.,-
COc1ccccc1-c1cc(NCc2ccncc2)c2onc(C)c2n1,-,?,-,?
CCn1nc(C)c(-c2cc(C(=O)N3CCC(CCOc4ccccc4OC)C3)no2)c1C (stereo not drawn),-,?,-,44.7µM
SMILES,hNpr1 antagonist,NIH3T3 tox,Luciferase inh,HEK cytotox
C[S+](=O)([O-])c1ccc(-c2cc3c(ccn3Cc3ccncc3)c(N3CCOCC3)n2)cc1,-,6.3µM,-,-
COCc1cc(=O)n(CC(=O)Nc2cccc(OC)c2)c(N2CCOCC2)n1,-,-,-,-
CC(C)C[C@@H]1N[C@H](C(=O)NCC2CC2)Cc2cn(Cc3ccncc3)c3cccc1c23,-,?,-,35µM
O=C(Cc1cccc(Cl)c1)NCCNC(=O)c1cccc(-c2ccc(C(F)(F)F)cc2)c1,.,-,.,?
COCCN1C(=O)[C@@H]2C[C@@H](CN2Cc2cnc3ccccc3c2)Oc2ccccc21,-,100µM,-,?
COc1ccc(CNC(=O)[C@@H]2CCC[C@@H](NC(=O)C3CC3)CN(C)C(=O)C2)cc1,-,-,-,-
CCC(=O)N1CCc2c(C(=O)Nc3ccc(C)cc3)cccc21,-,-,-,-
CC(C)C(=O)NC1CCN(c2cnn(Cc3ccccc3)c(=O)c2)CC1,-,-,-,-
Cc1ccc(C(=O)N2CCn3c(nnc3C3CC3)C2)cc1,-,-,-,-
Cc1ccc(-c2ncc(C(=O)Nc3cccc(Br)c3)c(-c3ccncc3)n2)cc1,-,?,-,25.1µM
CN1CCC2(C1)CN(CC1CCOCC1)c1ccc(C(=O)Nc3ccccc3)cc12 (stereo not drawn),-,?,50.1µM,100µM
Cc1cc(CNC(=O)Cc2nonc2C)c2[nH]c(-c3ccccc3)c(C)c2c1,-,-,10µM,?
Cc1ccc(-c2ccc(CN)cc2)c(C)c1,.,31.6µM,.,31.6µM
O=C(NCCc1c[nH]c2ccccc12)[C@@H]1C[C@H]2C(=O)NCCCCCCN(C(=O)C3CC3)[C@H]2C1,-,?,-,?
O=S1(=O)CCCC(c2nc(-c3ccccc3)nn2Cc2ccccc2)C1 (stereo not drawn),-,-,-,-
COCCC(=O)N1CCc2c(n(Cc3ccc(OC)cc3)n(Cc3ccccc3)c2=O)C1,-,?,-,-
COc1cc(-c2cc3c(nc2-c2ccccc2)nc(C(=O)NC2CCN(C)CC2)n3C)ccn1,-,?,-,?
O=C(CCc1ccc2c(c1)OCO2)N1Cc2ccccc2C(O)C1 (stereo not drawn),-,-,-,-
CC(C)C[C@@H]1N[C@H](C(=O)NC(C)C)Cc2cn(Cc3nccn3C)c3cccc1c23,-,79µM,-,?
Cc1nn(-c2ccccc2)c2c1C(C(C)C)N(C1CCN(C(=O)Cc3cccc(Cl)c3)C1)C2=O (stereo not drawn),.,35.5µM,.,44.7µM
Cc1ccc(C(CC(=O)Nc2ccc(F)cc2)c2c[nH]c3ccccc23)cc1 (stereo not drawn),-,45µM,-,?
CC(C)C[C@@H]1N[C@H](C(=O)NCc2cccnc2)Cc2c[nH]c3cccc1c23,-,?,-,25µM
O=C1NCCCCCCN(C(=O)C2CCCC2)[C@H]2CCCC[C@@H]12,-,-,-,-
CCOc1ccc(CC(=O)N2CCC(Cc3nc(C(C)C)no3)CC2)cc1,-,-,-,?
CC(Oc1cccc(Cl)c1)C(=O)Nc1ccc2c(N3CCOCC3)ncnc2c1 (stereo not drawn),-,?,-,45µM
SMILES,hNpr1 antagonist,NIH3T3 tox,Luciferase inh,HEK cytotox
Cn1ncc2c(C(=O)NCC3CC3)cc(-c3ccc(C(F)(F)F)cc3)nc21,.,?,.,32µM
CN(c1ccccc1)c1cc(=O)c2ccnc(-c3cccnc3)c2o1,-,18µM,-,-
COC[C@@H]1CN(C(=O)Cc2ccc(F)cc2)C[C@H]1c1ccncc1,-,-,-,-
CNc1ccnc(N2CCC(C(=O)O)(n3cnc4ccccc43)CC2)n1,-,-,?,-
CC(C)COC(=O)N1C[C@@H](CO)[C@@H]2Oc3c(F)cccc3[C@@H]21,.,32µM,.,?
COc1ccc(OCc2cc(C(=O)NC(C)CCO)n[nH]2)c(Cl)c1 (stereo not drawn),-,-,?,-
O=C(NC1CCCN(c2ccnc3ccnn23)C1)c1ccc2c(c1)OCO2 (stereo not drawn),.,?,.,35µM
Cc1ccsc1C(=O)N1CCC2(CC1)C(=O)N(c1cccc(F)c1)C2c1ccccc1 (stereo not drawn),.,?,.,25.1µM

# High-throughput results as filed in PubChem.
